Screening results: PubChem, National Center for Advancing Translational Sciences (NCATS)
In the library only some 6% were active in any assay of this set; here they are far more common.
PLK1 PBD block = qHTS for Inhibitors of PLK1-PDB (polo-like kinase 1 - polo-box domain): Primary Screen; Plk1 PBD binding of FITC phosphopeptide, fluorescence polarization; AID 720504, 2013; Serine/threonine-protein kinase PLK1 (Homo sapiens), P53350; 2.8% of 360,000 active; Potency, µM, for inactives: max response, negative = inhibition, hits mostly inhibitors; note: series mostly up to about 57 µM; nearly all actives have a fitted effect of over 65% in size
VDR inh = Inhibitors of the vitamin D receptor (VDR): qHTS. Vitamin D3 receptor (Homo sapiens), P11473. VDR-SRC2-3 peptide fluorescence polarization, 2 h. Potency, µM, inactives show max response, negative = inhibition, hits mostly inhibitors. 0.93% of 400,000 active. AID 504847, 2011
Target sequence (P11473 whole entry, looked up): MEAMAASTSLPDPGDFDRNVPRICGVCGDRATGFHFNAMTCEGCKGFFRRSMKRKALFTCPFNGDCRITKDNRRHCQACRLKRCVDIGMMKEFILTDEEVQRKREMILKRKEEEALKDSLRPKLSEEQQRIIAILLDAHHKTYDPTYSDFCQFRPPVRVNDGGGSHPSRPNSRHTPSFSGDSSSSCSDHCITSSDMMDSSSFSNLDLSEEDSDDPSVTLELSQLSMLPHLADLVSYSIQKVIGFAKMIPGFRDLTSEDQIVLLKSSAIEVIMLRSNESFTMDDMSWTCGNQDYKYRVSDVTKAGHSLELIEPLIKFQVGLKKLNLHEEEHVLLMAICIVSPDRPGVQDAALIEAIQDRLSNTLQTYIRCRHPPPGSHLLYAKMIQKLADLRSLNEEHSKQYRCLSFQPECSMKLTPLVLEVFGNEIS
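Reagent solutions, kept cold and dark, are dispensed first; compounds are then pinned in at 23 nl, plates briefly spun, and incubated 2 h at ambient temperature. Inhibition of VDR–SRC2-3 peptide binding is read by fluorescence polarization.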
Tau fluor counter = Counterscreen qHTS for Inhibitors of Tau Fibril Formation, Fluorescence Polarization. 0.93% of 280,000 active. tau K18 P301L Alexa594 fluorescence, heparin fibrillization. AID 1463, 2008. Potency, µM (highest dose often 57.7 µM), for inactives: top-dose activity change, negative = decrease; note: nearly all actives have a fitted effect of over 55% in size
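Human tau K18 P301L (15 uM unlabeled, 0.24 uM Alexa 594-labeled) in 100 mM sodium acetate pH 7 with 20 uM heparin, 6 hr at 37 C. ThT 30 uM added, 1 hr ambient; Alexa 594 FP and total fluorescence read at 555/632 nm.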
Sfp PPTase inh = qHTS Assay for Inhibitors of Bacillus subtilis Sfp phosphopantetheinyl transferase (PPTase); 4'-phosphopantetheinyl transferase ffp (Bacillus subtilis), Q9F4F7; Biochemical Sfp PPTase activity, qHTS; Potency, µM, without a hit: largest response in the series, negative = inhibition, actives largely listed as inhibitors; 3.5% of 310,000 active; AID 1490, 2009;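 note: the enzyme is Sfp with the accession as filed and its product quenches rhodamine fluorescence; 0% = enzyme reaction without inhibitor and -100% = no enzyme wells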
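Fluorescence-quenching assay: 15 nM Sfp-PPTase preincubated 15 min at room temperature with compound, then 5 uM rhodamine-CoA and 12.5 uM BHQ-2-labelled YbbR peptide added. Fluorescence (ex 525/em 598 nm) read at start and after 30 min; difference gives rate.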
Tau fibril ThT = qHTS for Inhibitors of Tau Fibril Formation, Thioflavin T Binding. 2.1% of 270,000 active. recombinant tau K18 P301L (four-repeat tau fragment), heparin-induced fibrillization, ThT fluorescence. Potency, µM (top dose mostly 57.4 µM), without a hit: top-dose activity, negative = inhibition, most hits filed as inhibitors. Microtubule-associated protein tau (Homo sapiens), P10636; note: nearly all actives have a fitted effect of over 55% in size
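In this qHTS, human K18 P301L tau is incubated with compound and heparin for 6 hr at 37 C, and Thioflavin T fluorescence then reports fibril load.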
Tau fibril FP = qHTS for Inhibitors of Tau Fibril Formation, Fluorescence Polarization | Microtubule-associated protein tau (Homo sapiens), P10636 | K18 P301L tau heparin fibrillization, Alexa594 FP, 6 h | Potency, µM (top dose mostly 57.7 µM), for inactives: at the top dose activity, negative = inhibition, usual class: inhibitors | 0.39% of 280,000 active | AID 1468, 2008; note: nearly all actives have a fitted effect of over 55% in size
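Read-out: fluorescence polarization of Alexa 594-labeled tau (0.24 uM), 555 nm excitation, 632 nm emission. Mixtures held 15 uM unlabeled K18 P301L, compound and 20 uM heparin, pH 7 acetate buffer, incubated 6 hr at 37 C.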
Active calls of the source: *; ? = inconclusive; . = no result given; ! = a repeat was not active; [ ] = remark or other dose. Calls come from the whole dose curve; as a rule, active = well fitted curve in the direction sought with a large enough effect; inconclusive = small, poorly fitted or top-dose-only effect, or another doubt; inactive = no such curve, though single readings can be large; an effect the other way counts as inactive or inconclusive. Unless noted, % is set by controls: 0 for no effect and ±100 for the full control effect; potency is the fitted concentration of half-maximal effect.

SMILES | PLK1 PBD block | VDR inh | Tau fluor counter | Sfp PPTase inh | Tau fibril ThT | Tau fibril FP
COc1ccc2sc(N(CCN(C)C)C(=O)c3cc(Cl)sc3Cl)nc2c1 | -4% | -24% | -20% | -24% | -17% | -3%
O=C(Cn1ncc2c3ccccc3n(Cc3cccc(Cl)c3)c2c1=O)Nc1ccc(F)cc1F | . | 11% | -9% | . | -6% | 4%
COc1cc(/C=C/c2ccc3cccc(OC)c3n2)c(O)c([N+](=O)[O-])c1 | 2% | -23% | ? | 1% | 1µM* | -12%
CC(C)C[C@@H](CC(=O)N[C@@H](CCCN)CC(=O)N[C@@H]1CCNC[C@H]1C(=O)N[C@H](CC(=O)N[C@@H](CCC(=O)O)CC(=O)O)CC(C)C)NC(=O)[C@@H]1CCCC[C@H]1N | . | -1% | -2% | -1% | -8% | 2%
CCOC(=O)C1=C(C)N=c2s/c(=C\c3ccc(OCC(=O)O)cc3)c(=O)n2C1c1ccc(Cl)cc1 (stereo not drawn) | 10% | 79µM* | . | -3% | . | .
Cc1ccc(NC(=O)CCN2CCN(C/C=C/c3ccccc3)CC2)cc1C | -4% | -7% | -14% | 89µM* | -8% | -8%
COCCOc1ccc(C(F)(F)F)cc1NC(=O)c1ccc(C(F)(F)F)cc1 | -8% | 6% | -7% | 15% | 2% | -5%
CCOC(=O)Cc1ccc(NC(=O)c2ccc(C(C)(C)C)cc2)cc1 | 5.3µM* | -8% | -27% | 24% | ? | 6%
Cc1ccccc1-n1c(-c2ccc(=O)[nH]n2)n[nH]c1=S | -8% | -2% | -1% | 71µM* | -5% | 4%
O=C1S/C(=C/c2ccc(N3CCOCC3)o2)C(=O)N1Cc1ccc(F)cc1 | 36% | ? | -9% | 3.5µM* | ? | 6%
COc1ccc(Nc2nc3ccccc3c(=O)[nH]2)cc1 | 24µM* | ? | -17% | 16% | . | 6%
COc1cccc([C@@H]2Oc3ccc(Br)cc3C(=O)[C@H]2OC(=O)Nc2ccc(C)c(Br)c2)c1 | . | -12% | -10% | 6% | ? | 2%
Cc1ccc(-c2nc3c(c(=O)[nH]c(=O)n3Cc3ccccc3)n2Cc2ccccc2)o1 | -11% | -11% | -23% | 13µM* | ? | ?
c1ccc(Cc2nnc3sc(-c4ccc5c(c4)OCCO5)nn23)cc1 | -7% | 0% | -12% | ? | ? | 1%
O=C(CCc1ccccc1)N(Cc1cccnc1)c1nc2c(F)cc(F)cc2s1 | . | 9% | -12% | . | -6% | -1%
O=C1CCC(C(=O)OCC(=O)c2ccccc2)N1 (stereo not drawn) | 27µM* | ? | 6% | 10% | 5% | 0%
Nc1ccccc1C(=O)NNc1c2ccccc2nc2ccccc12 | 1% | -12% | 13µM*[quencher] | -9% | 5.6µM* | 3%
COc1ccc(NC(=O)c2cc(S(=O)(=O)Nc3ccc(OC)cc3)cs2)cc1 | 2% | -6% | 13µM*[quencher] | 3% | -16% | ?
O=C(Nc1ccc2nc3n(c(=O)c2c1)CCCCC3)C(=O)N1CCN(c2ccc(F)cc2)CC1 | 6.7µM* | ? | . | 12% | . | .
COc1ccc(S(=O)(=O)CCC(=O)N2c3ccccc3CC2C)cc1 (stereo not drawn) | -15% | 10% | 0% | 7% | 2% | 8%
CCOc1ccc2c(c1)nc(SCC(=O)c1cccs1)n2C | ? | ? | -2% | ? | -12% | 3%
Cc1cc2nc(-c3ccc(NC(=O)c4ccccc4F)cc3)oc2cc1C | . | -5% | 0% | . | ? | -11%
Cc1occc1C(=O)Nc1ccc([N+](=O)[O-])cc1Br | -9% | -91% | . | -1% | . | .
O=C1Nc2ccccc2C(=O)N2CCC[C@@H]12 | . | -1% | -5% | 0% | 0% | -8%
